Inconclusive results are not listed. A call without a number means that no potency is given here. Unmarked numbers belong to inactive results. Active and inactive are the calls of the source. The call rests on the fitted dose curve; in most records, active means well fitted inhibition curve with a large enough effect in the repeat runs; inconclusive means weak or mixed curves; inactive means no such curve, though single readings can be large or run the other way.
Target: Cytochrome P450 2C19 (Homo sapiens) (UniProt P33261)
Sequence (P33261 whole entry, looked up): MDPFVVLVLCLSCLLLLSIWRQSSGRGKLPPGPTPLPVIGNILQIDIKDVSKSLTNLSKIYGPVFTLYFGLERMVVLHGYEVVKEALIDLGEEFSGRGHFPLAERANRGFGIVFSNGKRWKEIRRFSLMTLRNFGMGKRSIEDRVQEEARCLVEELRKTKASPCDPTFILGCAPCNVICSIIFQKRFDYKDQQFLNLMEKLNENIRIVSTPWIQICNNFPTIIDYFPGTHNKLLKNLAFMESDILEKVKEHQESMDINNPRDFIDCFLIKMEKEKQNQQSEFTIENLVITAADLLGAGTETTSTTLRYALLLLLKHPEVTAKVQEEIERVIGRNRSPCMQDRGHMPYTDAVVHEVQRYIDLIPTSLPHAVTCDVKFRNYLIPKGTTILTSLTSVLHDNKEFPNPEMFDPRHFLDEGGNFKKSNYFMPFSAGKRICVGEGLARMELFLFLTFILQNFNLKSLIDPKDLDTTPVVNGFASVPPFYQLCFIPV
Assay: Cytochrome P450 Family 2 Subfamily C Member 19 (CYP2C19) small molecule antagonists: luciferase reporter qHTS assay (AID 1671197); further: nearly all actives have a fitted effect of over 65% in size
Conditions: P450-Glo CYP2C19 enzyme, luciferin luminescence, 1 h; series mostly up to 115 µM
Excerpt: National Center for Advancing Translational Sciences [NCATS]
U.S. Environmental Protection Agency [EPA]
National Institutes of Environmental Health Sciences [NIEHS]
National Toxicology Program [NTP]
U.S. Food and Drug Administration [FDA]
Cytochrome P450 (CYP) enzymes are membrane-bound hemeproteins that play a key role in metabolism of drugs and xenobiotics. Evaluation of the effect of chemicals on CYP isozymes is useful to minimize the adverse drug reactions and toxicities in drug development process. Tox21 chemicals were tested for their effect on CYP enzyme activities by using P450-Glo (TM) screening systems (Promega Corporation, Madison, WI). These systems provide a luminescent method containing proluciferin substrates and are converted to luciferin products by CYP isozymes. The luciferin products formed are detected with a luciferin detection reagent, and the amount of light produced is proportional to CYP activity. P450-Glo (TM) CYP2C19 screening system (Catalog. No. V9880) was used to detect the compounds that interfere in CYP2C19 activity. The positive control compound used for CYP2C19 assay is ketoconazole (Sigma-Aldrich, St. Louis, MO).
Tox21 Assay Protocol Summary:
Two ul of enzyme-substrate mix was dispensed into medium binding white/solid 1536-well plates (Greiner Bio-One North America Inc., Monroe, NC) using a BioRaptr Flying Reagent Dispenser (FRD, Beckman Coulter, Brea, CA). Compounds dissolved in DMSO and positive control (ketoconazole) were transferred to the assay plates at 23 nl using a Pintool station (Wako, San Diego, CA). The assay plates were incubated at room temperature for 10 min. Then 2 ul of NADPH regeneration solution was added to each well of the assay plates using an FRD and incubated at 37C for 1 h. The reaction was stopped by adding 4 ul of detection reagent using an FRD and after 20 min incubation at room temperature the luminescence signal was measured using a ViewLux plate reader (Perkin Elmer, Shelton, CT). Data were expressed as relative luminescence units.
Potency means the concentration at half of the fitted maximal effect.

Row | SMILES | activity change, negative = inhibition | Potency
1 | O=S(=O)(O)c1ccc2c(N=Nc3ccc(S(=O)(=O)O)c4ccccc34)c(O)c(S(=O)(=O)O)cc2c1 | -14.2% [at 10.5 µM] | –
2 | CC(C)COC(=O)c1ccccc1 | – | inactive
3 | CN1C[C@@H]2C[C@H]1CN2c1cc2c(cc1F)c(=O)c(C(=O)O)cn2C1CC1 | 35.3% [at 23.6 µM] | –
4 | CC1CC(=O)CC(C)(C)C1 (stereo not given) | – | inactive
5 | O=C(CCCCC(=O)Nc1c(I)cc(I)c(C(=O)O)c1I)Nc1c(I)cc(I)c(C(=O)O)c1I | – | inactive
6 | CC(Oc1cc(Cl)ccc1Cl)C(=O)O (stereo not given) | – | inactive
7 | CCC(C)OC(C)CC (stereo not given) | – | inactive
8 | CCCCSCCCC | – | 79.6 µM (active)
9 | CCCC(=O)OC/C=C(\C)CCC=C(C)C | – | inactive
10 | CCC(C)C(=O)OCCc1ccccc1 (stereo not given) | – | inactive
11 | CCO[Si](CC)(OCC)OCC | – | inactive
12 | CC(=O)O[C@@H]1CC2CCC1(C)C2(C)C (stereo not given in full) | – | inactive
13 | CC(C)=CCC/C(C)=C/COC=O | – | inactive
14 | Cc1cc(-c2ccccc2)nnc1NCCN1CCOCC1 | – | inactive
15 | C=CCSSCCC | – | inactive
16 | Cc1ccnc(N)c1 | – | inactive
17 | O=Cc1ccccc1Cl | – | inactive
18 | C=CC(=O)OCC1CCCO1 (stereo not given) | – | inactive
19 | CC/C(C)=N\O[Si](C)(O/N=C(\C)CC)O/N=C(\C)CC | – | 22.8 µM (active)
20 | CCCCOC(=O)C(C)O (stereo not given) | – | inactive

Row | SMILES | activity change, negative = inhibition | Potency
21 | CC(=O)OCC(=O)Nc1cc(C#N)cc(NC(=O)COC(C)=O)c1Cl | – | inactive
22 | OCCN1CCOCC1 | – | inactive
23 | COC(=O)CCCCC(=O)O | – | inactive
24 | CCOc1ccccc1OCC1CNCCO1 (stereo not given) | – | inactive
25 | Cc1ncc([N+](=O)[O-])n1CC(C)O (stereo not given) | – | inactive
26 | CCN(CC)CCN | – | inactive
27 | Cn1nnc2c(C(N)=O)ncn2c1=O | – | inactive
28 | C=CCN1C[C@H](C(=O)N(CCCN(C)C)C(=O)NCC)C[C@@H]2c3cccc4[nH]cc(c34)C[C@H]21 | – | inactive
29 | CCOCCOCC | – | inactive
30 | CCCC(CC)c1ccccc1 (stereo not given) | – | inactive
31 | C=CCCCC | – | inactive
32 | C/C=C(\C)C(=O)OCCc1ccccc1 | – | 39.9 µM (active)
33 | CCC[C@@H]1C[C@@H](C(=O)N[C@@H]([C@H]2O[C@H](SC)[C@H](O)[C@@H](O)[C@H]2O)[C@@H](C)O)N(C)C1 | – | inactive
34 | O=C1CCCCO1 | – | inactive
35 | CSc1cnccn1 | – | inactive
36 | CC(CO)(CO)CO | – | inactive
37 | CCCCCCCCCOC(=O)CCCCC(=O)OCCCCCCC | – | inactive
38 | OC1(c2ccc(Cl)cc2)CCNCC1 | – | 3.09 µM (active)
39 | OCC1(CO)COCOC1 | – | inactive
40 | CC(S)C(C)S (stereo not given) | – | inactive

Reference: PubChem BioAssay (Tox21)
